# Source: PubChem BioAssay AID651597 (National Center for Advancing Translational Sciences (NCATS), 2012)
# Among all 1,100 compounds or so, about 390 (35%) were called active. About 30% were inconclusive and are not listed. The list shows a part of the results. Values without a mark were called inactive. Calls come from the whole dose curve; as a rule, active = well fitted inhibition curve with a large enough effect; inconclusive = small, poorly fitted or top-dose-only effect; inactive = flat fitted curve, though single readings scatter.
# Target: Luciferin 4-monooxygenase (Photinus pyralis) (UniProt P08659)
# Test: qHTS of Nrf2 Activators: Hit Validation in Secondary FLuc Assay; note: nearly all actives have a fitted effect of over 65% in size
# Conditions: firefly luciferase inhibition counter-screen, luminescence; series mostly up to 57.5 µM; activity, negative = inhibition: at the top concentration
# Summary of the method: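 Counter-screen on purified firefly luciferase with ATP and D-luciferin at Km concentrations; compounds flagged if they inhibit the enzyme, indicating possible reporter stabilization rather than ARE activation.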
# % is set by controls: 0 for no effect and ±100 for the full control effect; potency is the fitted concentration of half-maximal effect.
SMILES,Potency,"activity, negative = inhibition [%]"
O=C(CSc1ncnc2sc3c(c12)CCCC3)c1ccco1,2.69 µM (active),
COc1ccc(Br)cc1/C=N/Nc1ccccn1,,-22.8
O=C(Nc1ccc(F)cc1)c1nsc(Cl)c1Cl,1.69 µM (active),
COc1ccccc1Cc1c(-c2ccco2)nc2ccc(Cl)cn12,2.39 µM (active),
O=C(Nc1ccc(OC(F)F)cc1)c1ncc(Cl)c(Cl)c1Cl,,-17.4
O=c1cc(/C=C/c2ccccc2)oc2ccccc12,2.13 µM (active),
COc1ccc(Cl)cc1NC(=O)c1cc(-c2ccco2)on1,,-4.62
Cc1ccc([N+](=O)[O-])cc1NC(=S)NC(=O)c1ccco1,,1.78
Fc1cc(F)c2nc(Nc3nc4cc5c(cc4s3)OCO5)sc2c1,5.36 µM (active),
O=[N+]([O-])c1ccc(/C=N/Nc2ccc3ccccc3c2)o1,1.69 µM (active),
Oc1ccccc1C=NN=C1c2ccccc2-c2ccccc21,4.26 µM (active),
COc1cccc(-c2nc3n(n2)CCc2ccccc2-3)c1,0.953 µM (active),
CCOc1ccccc1NC(=O)C1COc2ccccc2O1 (stereo unspecified),,-24
O=C(Nc1nc2ccc(F)cc2s1)c1ccc([N+](=O)[O-])o1,2.13 µM (active),
Cc1ccc(NC(=O)c2ccc([N+](=O)[O-])s2)cc1S(=O)(=O)N1CCOCC1,,-3.39
COc1cccc(NC(=O)c2nc(SC)ncc2Cl)c1,,-0.657
Clc1ccc(-c2nnc(-c3cccc4ccccc34)o2)cc1,1.35 µM (active),
N#C/C(=C\C=C\c1ccccc1[N+](=O)[O-])C(=O)NC1CCCCC1,,-27.7
COC1=C(C)C(O)=C(C(=O)/C=C/c2ccccc2)C(=O)C1(C)C,,-7.39
N#C/C(=C\C=C\c1ccccc1)C(=O)NCc1cccnc1,,-7.08
O=C(Nc1ccccc1C(=O)N/N=C/c1ccco1)c1ccc(F)cc1,4.78 µM (active),
CN(Cc1ccccc1)C(=O)c1ccc([N+](=O)[O-])o1,,1.73
CC(=NNC(=O)CSc1nc2ccccc2o1)c1ccco1,,1.42

SMILES,Potency,"activity, negative = inhibition [%]"
COc1ccc(OC)c(/C=C(\C#N)c2nc(-c3ccc(F)cc3)cs2)c1,,-25.1
O=[N+]([O-])c1cccc(/C=C/c2ccccn2)c1,10.7 µM (active),
Oc1ccccc1-n1nc2ccc3nonc3c2n1,,-0.935
CNc1nc(N)c([N+](=O)[O-])c(Nc2cccc(Cl)c2)n1,,5.42
Oc1ccc(CNc2ccccc2O)cc1,12 µM (active),
O=C(Nc1ccccc1)c1nc[nH]c1C(=O)Nc1ccccc1F,,-0.43
O=C(N/N=C/c1ccc(Br)s1)c1cccs1,6.75 µM (active),
CCN=c1scc(C)n1/N=C/c1ccsc1,6.75 µM (active),
COc1ccc(Cl)cc1NC(=O)CSc1c2c(nc3ccccc13)CCC2,,1.24
O=C(Nc1cccc(/C=C/c2ccccn2)c1)c1ccc(-n2cncn2)cc1,2.13 µM (active),
Cc1ccc(C)c(NC(=O)COC(=O)c2cc(=O)c3ccccc3o2)c1,,-12
C#CCSc1nnc(-c2sc3ccccc3c2Cl)o1,2.39 µM (active),
Cc1ccc(/C=C/C(=O)OCC(=O)Nc2cccnc2Cl)o1,,-0.884
O=C(Nc1c(Br)cc2c(c1Br)Cc1ccccc1-2)C(F)(F)F,,-22.6
O=C1NC(=Nc2ccccc2)S/C1=C\c1ccccc1,7.57 µM (active),
COc1cccc(NC(=O)c2cc(Cl)nnc2Cl)c1,,-19.3
O=C(Nc1nnc(-c2ccccc2F)s1)Nc1ccccc1F,,-21.5
N#Cc1c(-c2ccco2)cc(-c2ccc(F)cc2)nc1N,5.36 µM (active),
O=C(N/N=C/c1cn[nH]c1-c1ccccc1)c1ccco1,,-26.1
Cc1ccc(-c2nc3cccnc3s2)cc1NC(=O)c1ccco1,8.49 µM (active),
O=C(Nc1nnc(-c2cccs2)s1)c1cccc(F)c1,2.39 µM (active),
CC(=O)N(/N=C1\Sc2ccccc2C1=O)c1ccccc1,0.301 µM (active),
Clc1ccccc1NN=Cc1ccccn1,2.13 µM (active),

SMILES,Potency,"activity, negative = inhibition [%]"
Cc1cc(C)n(S(=O)(=O)/C=C/c2ccccc2)n1,,2.85
COc1ccc(N=Nc2ccc(O)c3ncccc23)cc1,9.53 µM (active),
Clc1ccsc1-c1csc(-c2cccnc2)n1,3.38 µM (active),
COn1c(=O)c(-c2cccc(Br)c2)[n+]([O-])c2ccccc21,,1.19
Cc1cc(N2CCOCC2)n2nc(-c3cccc(F)c3)cc2n1,,-21.8
O=C(Nc1nc2c(Cl)cccc2s1)c1ccc([N+](=O)[O-])o1,10.7 µM (active),
COc1cc(Cl)cc(/C=C/c2ccc3cccc(O)c3n2)c1OC,9.53 µM (active),
Cc1csc(NC(=O)c2cc(-c3ccco3)nc3ccccc23)n1,5.36 µM (active),
O=C1C(=C2CCc3ccccc32)Cc2ccccc21,0.301 µM (active),
Cc1ccccc1CS(=O)(=O)c1cnc2ccccc2n1,,-24.2
CCOc1ccccc1NS(=O)(=O)c1c(C(=O)OC)sc2cccc(F)c12,,2.09
Cc1nc2sc(C(=O)c3ccccc3)c(N)c2c2c1CCCC2,1.9 µM (active),
c1ccc(CSc2nccc(-c3ccco3)n2)cc1,12 µM (active),
Nc1c(Cl)c(Cl)nc(C(=O)N/N=C/c2ccco2)c1Cl,,-5.24
O=C1/C(=C\c2ccc(Cl)cc2)CCC1CNc1ccc(Cl)cc1 (stereo unspecified),19 µM (active),
Cc1csc2c(=O)sc(NC(=O)c3ccc(F)cc3Cl)nc12,,0.172
O=C(Nc1nc(-c2ccncc2)cs1)c1ccco1,12 µM (active),
[O-][n+]1onc2c1CCc1c-2nn(-c2ccccc2Cl)[n+]1[O-],,7.06
c1ccc2nc3c(ccc4ccccc43)cc2c1,1.35 µM (active),
O=C(Nc1nc2ccccc2[nH]1)c1ccc(Cl)c([N+](=O)[O-])c1,2.69 µM (active),
CC1CN(c2sc(S(C)(=O)=O)nc2S(=O)(=O)c2ccc(Cl)cc2)CC(C)O1 (stereo unspecified),,-28.1
Cc1ccnc(SCC(=O)c2ccc(Br)cc2)c1C#N,6.01 µM (active),
NC(=O)c1cc2c3ccccc3ccn2c1-c1ccccc1,13.5 µM (active),

SMILES,Potency,"activity, negative = inhibition [%]"
CCN1CCN(c2sc(S(C)(=O)=O)nc2S(=O)(=O)c2ccc(Cl)cc2)CC1,,3.21
Cc1sc2ncnc(SCc3ccco3)c2c1C,,-5.64
Clc1cc(-c2ccccc2)nc(-c2ccccc2)n1,,1.58
CCOc1cc2ccccc2cc1C(=O)Nc1ccccn1,5.36 µM (active),
O=C(Nc1cc(-c2nc3cc(Cl)ccc3o2)ccc1Cl)c1ccco1,6.01 µM (active),
C/C(=N\Nc1ccccn1)c1ccc(Br)s1,12 µM (active),
COC(CN(C(=O)CCl)C(C(=O)NC1CCCCC1)c1ccccc1C)OC (stereo unspecified),,-0.975
COc1ccc(NC(=O)c2ccc([N+](=O)[O-])s2)c([N+](=O)[O-])c1,,2.08
O=C(c1ccc([N+](=O)[O-])o1)N1CCN(c2nc3c(Cl)cccc3s2)CC1,,-26
Cc1ccc(O)c(NC(=O)c2cccc(NC(=O)c3ccco3)c2)c1,12 µM (active),
CCn1ncc(Br)c1C(=O)Nc1cc([N+](=O)[O-])ccc1C,,-0.338
N#CC1=C(N)Oc2c(ccc3ccccc23)C1c1ccsc1 (stereo unspecified),16.9 µM (active),
COc1ccc2oc3ccccc3c(=O)c2c1,8.49 µM (active),
Fc1ccc2cc(-c3ccsc3)ncc2c1,1.69 µM (active),
Cc1nn(-c2cccc(C(F)(F)F)c2)c(=O)c2ccccc12,,-29.2
O=C(N=Nc1c(O)[nH]c2ccc(Br)cc12)c1ccco1,10.7 µM (active),
OCC1OC(n2cnc3c(NCc4ccccc4O)ncnc32)C(O)C1O (stereo unspecified),,-0.396
O=C(Nc1ncnc2sc3c(c12)CCC3)c1ccco1,,0.673
Cc1ccc(O)c(NC(=O)c2cc([N+](=O)[O-])ccc2Cl)c1,,-21.1
O=[N+]([O-])c1cc(Cl)cc(/C=N/Nc2nc3ccccc3s2)c1O,13.5 µM (active),
Nc1c(C(=O)c2cccs2)oc2ccccc12,9.53 µM (active),
O=C(NCc1ccco1)c1n[nH]c(=O)c2ccccc12,,7.6
O=C(/C=C/c1cccs1)c1ccco1,9.53 µM (active),

SMILES,Potency,"activity, negative = inhibition [%]"
CC1CN(C(=O)/C=C/c2ccc([N+](=O)[O-])s2)CC(C)O1 (stereo unspecified),,4.93
COc1ccc(-c2nnc3c4ccccc4c(C)nn23)cc1,7.57 µM (active),
CCn1c(=O)c([N+](=O)[O-])c(NCc2ccco2)c2ccccc21,,5.01
CCOC(=O)c1c(NC(=O)/C=C/c2ccc(C)o2)sc(C)c1C,13.5 µM (active),
Cc1cccc(N=C/C(C(=O)C(F)(F)F)=C(\O)c2ccco2)c1,10.7 µM (active),
O=C(CCCc1ccccc1)Nc1cccc([N+](=O)[O-])c1,7.57 µM (active),
Oc1[nH]c2ccccc2c1N=NC(=S)N1CCOCC1,9.53 µM (active),
O=c1oc2ccccc2cc1-c1csc(Nc2ccc(O)cc2)n1,1.35 µM (active),
CC1(C)C2C/C(=N\O)C(C)(/[N+]([O-])=C/c3cccc([N+](=O)[O-])c3)CC21 (stereo unspecified),,2.48
Cc1ccsc1-c1ccnc(-n2cccc2)n1,15.1 µM (active),
NC(=O)c1c(NC(=O)c2ccco2)sc2c1CCC2,2.13 µM (active),
c1ccc(CNc2nc(NCc3ccco3)nc(N3CCOCC3)n2)cc1,,5.72
COc1cc(/C=N/Nc2ccccn2)cc(OC)c1O,2.13 µM (active),
O=C(Nc1nc2c(ccc3ccccc32)s1)c1ccco1,4.78 µM (active),
COC(=O)c1ccc2nc(-c3cccc(Cl)c3)c(Cc3ccccc3OC)n2c1,15.1 µM (active),
CCOc1ncccc1-c1nc(-c2cccs2)no1,15.1 µM (active),
O=C1N/C(=C\c2ccsc2)C(=O)N1Cc1ccc(F)cc1,,-2.1
CCOc1cc2c(c3c1C(c1ccccc1)N(S(=O)(=O)c1ccc(C)cc1)C3)C(=O)C=CC2=O (stereo unspecified),0.601 µM (active),
CC(C)(C)SCCNC(=O)/C=C/c1cccc([N+](=O)[O-])c1,,-23.6
